High-throughput results deposited in PubChem by National Center for Advancing Translational Sciences (NCATS).
SMN2 splice enh: SMN2 splice variant enhancement. hit rate 2.8% among 210,000. HEK293 SMN2-luciferase splicing reporter, luminescence, 30-36 h. Potency, µM (series often up to 46.1 µM), for inactives: at the top dose activity change, positive = activation, hits mostly activators; note: % of control where 0% means no effect; nearly all actives have a fitted effect of over 55% in size
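HEK293 cells carry an SMN2 minigene-luciferase reporter in which exon 7 inclusion puts luciferase in frame. Cells were seeded at 2000 cells/well, attached for 10-12 hours, then exposed to compounds for 30-36 hours at 37C before ONE-Glo luminescence.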
FLuc counter: inhibits or activates purified firefly luciferase, miR-21 counter-screen. Potency, µM (highest dose often 57.5 µM), inactives show top-dose activity change, negative = inhibition, most hits filed as inhibitors. hit rate 6.9% among 360,000. purified FLuc, Km substrates, luminescence inhibition. P08659;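 note: plate controls were vehicle for no effect and reference inhibitor for full effect; nearly all actives have a fitted effect of over 55% in size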
Target sequence (P08659 whole entry, looked up): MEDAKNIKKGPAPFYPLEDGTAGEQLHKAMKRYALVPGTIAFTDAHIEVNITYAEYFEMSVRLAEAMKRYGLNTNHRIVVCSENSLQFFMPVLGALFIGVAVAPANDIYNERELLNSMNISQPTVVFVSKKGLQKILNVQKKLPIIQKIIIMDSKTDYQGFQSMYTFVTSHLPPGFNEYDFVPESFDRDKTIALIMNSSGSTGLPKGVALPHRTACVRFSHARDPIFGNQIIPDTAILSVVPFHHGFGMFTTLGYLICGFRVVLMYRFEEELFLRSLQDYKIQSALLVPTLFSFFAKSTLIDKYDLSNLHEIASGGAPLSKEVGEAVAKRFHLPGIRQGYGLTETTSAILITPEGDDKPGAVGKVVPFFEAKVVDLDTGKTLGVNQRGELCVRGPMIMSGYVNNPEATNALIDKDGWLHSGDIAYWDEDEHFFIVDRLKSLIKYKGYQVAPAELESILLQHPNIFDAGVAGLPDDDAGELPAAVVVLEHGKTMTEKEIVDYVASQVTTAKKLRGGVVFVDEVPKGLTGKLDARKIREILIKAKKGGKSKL
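Biochemical qHTS of compounds, final roughly 60 µM downward over six points, against 10 nM purified firefly luciferase using Km concentrations of substrates (10 uM D-luciferin, 10 uM ATP) in Tris acetate pH 7.5 buffer; luminescence output.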
NPC1 prom act: activates the NPC1 promoter. Huh7 NPC1 promoter luciferase reporter, 24 h. Potency, µM (top dose mostly 9.22 µM), for inactives: top-dose activation, most hits filed as activators. hit rate 2.4% among 320,000. AID 485313; note: % of control where 0% means no effect; nearly all actives have a fitted effect of over 60% in size
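Luminescence read-out of NPC1 promoter-driven luciferase in stably transfected Huh7 cells; compounds delivered in DMSO and left 24 h at 37C, 5% CO2, qHTS titration format.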
ELG1 genotox: induces genotoxicity in HEK293T cells with luciferase-tagged ELG1; HEK293T ELG1-luciferase reporter, luminescence, 16 h; Potency, µM (top dose mostly 46 µM), inactives show at the highest dose activity change, positive = activation, most hits filed as activators; hit rate 1.3% among 330,000; AID 504466; note: % of control where 0% means no effect; nearly all actives have a fitted effect of over 60% in size
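Luminescence read-out: rising ELG1-luciferase signal, reflecting elevated ELG1 protein under genetic stress, flags genotoxic compounds. Cells were treated for 16 hr at 37 °C before ONE-Glo detection.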
Rab9 promoter act: Rab9 promoter activation. Huh7 Rab9 promoter-luciferase reporter, luminescence, 24 h. Potency, µM (doses to about 9.22 µM), for the others: at the top dose activation, negative = inhibition, most hits filed as activators. hit rate 2.8% among 320,000. AID 485297; note: % of control where 0% means no effect; nearly all actives have a fitted effect of over 60% in size
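Steps: seed 1500 Huh7 Rab9-luc cells per well, rest 2 h at 37 °C; add compound in DMSO; incubate 24 h; add luciferase reagent, 10 min ambient; read luminescence.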
Active calls of the source: *; ? = inconclusive; nt = no result given; [ ] = dose if it differs, or a comment. Sampled rows, rich in hits. Any-hit rate of the full collection: about 7.4%. Calls come from the whole dose curve; as a rule, active = well fitted curve in the direction sought with a large enough effect; inconclusive = small, poorly fitted or top-dose-only effect, or another doubt; inactive = no such curve, though single readings can be large; an effect the other way counts as inactive or inconclusive. Potency is the fitted concentration of half-maximal effect.

SMILES	SMN2 splice enh	FLuc counter	NPC1 prom act	ELG1 genotox	Rab9 promoter act
O=c1sc(N2CCN(c3ccc(F)cc3)CC2)nc2ccsc12	?	8.5µM*	?	?	?
CCCOc1ccc(N2C(=O)C/C(=C\c3ccccc3)C2=O)cc1	nt	0%	-3%	-9%	-1%
Cc1cc(Cl)ccc1OC(C)C(=O)OCC(=O)c1ccc[nH]1 (stereo not given)	nt	nt	nt	1%	nt
Cc1nn(C)c(C)c1S(=O)(=O)N(CC(=O)NCCCN1CC(C)CC(C)C1)c1ccc(C(C)C)cc1 (stereo not given)	nt	8%	1%	1%	-7%
Cc1ccc2scc(N3CCC(C)CC3)c(=O)c2c1	nt	1.2µM*	nt	nt	nt
Cc1cc(-n2c(C)cc(C(=O)COc3cccnc3[N+](=O)[O-])c2C)no1	nt	-7%	6%	3%	11%
COc1ccc([C@H]2[C@H](C(=O)OC(C)(C)C)N3N=Cc4ccccc4C3C23C(=O)c2ccccc2C3=O)cc1OC (stereo not given in full)	10%	15µM*	0%	-2%	-2%
CCCCNC(=O)Nc1nc2ccccc2s1	11µM*	11µM*	2.5µM*	?	1.4µM*
CCOC(=O)C1CCN(C(=O)c2cc(COc3ccc(F)cc3F)on2)CC1	nt	13µM*	2.8µM*	21µM*	2.8µM*
Cc1ccc(C)o1	2%	nt	nt	nt	nt
CCc1ccc(-n2cnc3cc(C(=O)NCC(OC)OC)ccc32)cc1	nt	?	-1%	1%	-1%
Cc1cccc2c1-c1sc(C(=O)Nc3nccs3)cc1CO2	?	2.4µM*	2.5µM*	?	1.1µM*
NC(=O)c1ccsc1NC(=O)C1CCCN1S(=O)(=O)c1ccc(Cl)cc1 (stereo not given)	-13%	-7%	-5%	-2%	2%
COc1ccc2nc(NC(=S)N(C)C)sc2c1	-18%	1.9µM*	0.71µM*	0.82µM*	0.63µM*
CC(=O)Nc1cccc(C(=O)/C=C/c2ccc(F)cc2)c1	-12%	19µM*	2%	?	0%
Cn1ncc2c(Cl)ncnc21	-17%[9.22 µM]	nt	nt	nt	nt
COc1ccc(NC(=O)C(NC(=O)/C=C\c2ccc3c(c2)OCO3)c2ccccc2)cc1 (stereo not given)	2µM*	0%	nt	nt	nt
CCCCN(CC)CCCNC(=O)c1nn(-c2ccc(OC)cc2)c(=O)c2c1c1ccccc1n2C	7%	0%	nt	nt	nt
Cc1ccc(-c2cn(-c3cccc(Cl)c3)c(S(=O)(=O)CC(=O)Nc3ccccc3F)n2)cc1	13µM*	?	nt	nt	nt
CCCNS(=O)(=O)c1cc(-c2nn3c(C)nnc3c3ccccc23)ccc1C	?	-9%	nt	nt	nt
S=C(Nc1ccc2[nH]ccc2c1)NC1CCCCC1	nt	13µM*	2.5µM*	11%	2.5µM*
Cc1cc(C)nc(NC(=O)c2cc3ccccc3o2)n1	-5%	-9%	15%	5%	15%
CCOC(=O)N1CCN(C(=O)c2ccccc2NC(=O)COc2ccccc2)CC1	nt	-19%	22%	-4%	4%
O=C(C1CC(=O)N(c2ccccc2)C1)N1CCN(c2ccc(F)cc2)CC1 (stereo not given)	nt	-2%	-5%	1%	-5%
Oc1ccc(/C=N/NC(=S)N/N=C/c2ccc(O)cc2)cc1	?	0.19µM*	21%	?	26%
SMILES	SMN2 splice enh	FLuc counter	NPC1 prom act	ELG1 genotox	Rab9 promoter act
CN1CCN(C(=S)Nc2ccc(Cl)cc2Cl)CC1	-38%	-15%	6%	0%	14%
CC1(C)OC(=O)C(=Cc2ccc(-c3ccc(S(N)(=O)=O)cc3)o2)C(=O)O1	4%	11µM*	-4%	?	1%
C/C(=C\C(=O)c1ccccc1)Nc1ccc(O)cc1	nt	4.8µM*	2.5µM*	6.5µM*	3.5µM*
CC(=O)N1N=C(c2ccccc2O)CC1c1cccs1 (stereo not given)	nt	-1%	-2%	-1%	7%
O=C(c1ccncc1)N1CCC[C@@]2(CCN(C(c3ccccc3)c3ccccc3)C2)C1	-14%	nt	nt	nt	nt
COc1ccc(CNC(=O)[C@H](Cc2ccccc2)NC(=O)C2CCNCC2)cc1	nt	4%	0%	1%	0%
CC(=O)Nc1cccc(-c2nnc(-c3ccccc3)o2)c1	13µM*	12µM*	3.5µM*	8.2µM*	3.5µM*
NCCCCCCN	-6%	nt	nt	nt	nt
Cc1cc(C)cc(N(CC(=O)Nc2ccc(-c3nc4ccc(C)cc4s3)cc2)S(C)(=O)=O)c1	3%[1.84 µM]	5.4µM*	?	?	?
COC(=O)c1cc(S(=O)(=O)N2CCN(c3ccc(C(C)=O)cc3)CC2)cn1C	nt	-6%	1%	4%	1%
C/C(=N/NC(=O)c1ccoc1C)c1cccc(NC(=O)C(F)(F)F)c1	18%	?	15%	?	28%
CCOc1ccc(/C=N/NC(=O)c2ccc(CSc3nc4ccccc4[nH]3)cc2)cc1	-7%	6.7µM*	4%	-2%	12%
COc1cc(Cl)ccc1OCc1cc(C(=O)N(C)CCc2cnn(C)c2)no1	nt	12µM*	?	7%[9.26 µM]	?
O=S(=O)(Nc1cccc(S(=O)(=O)N2CCCCCC2)c1)c1ccccc1	nt	-13%	-1%	-2%	-2%
S=C1NCN2CCN(CC2)CNC(=S)C(=S)NCN2CCN(CC2)CNC1=S	9%[9.22 µM]	nt	nt	nt	nt
O=C(NCCN1CCOCC1)c1cc(-c2cccc(Cl)c2)on1	nt	-7%	4%	-20%	18%
O=S(=O)(Nc1cccc(-c2ccc(N3CCCCC3)nn2)c1)c1cccs1	nt	0.95µM*	nt	nt	nt
O=c1c2ccccc2nc(-c2ccc(Br)cc2)n1Cc1ccccc1	-9%	-1%	2%	-9%	0%
COc1ccc(CCNC(=O)Cn2c(=O)nc(-c3ccccc3)c3cc(Cl)ccc32)cc1OC	nt	0%	nt	nt	nt
COc1cccc2cc(NC(=O)C3CCCCC3)c(=O)oc12	?	?	3.2µM*	?	1.8µM*
COc1nc(C)ccc1-c1noc(-c2ccco2)n1	5.6µM*	3.8µM*	1.4µM*	?	1.3µM*
CN1C(=O)/C(=C/C=C2\SCCN2C)N(C)C1=S	?	17µM*	3.2µM*	15µM*	2.5µM*
O=[N+]([O-])c1ccccc1NC(=S)N/N=C/c1ccc(O)c(O)c1	nt	19µM*	?	3.7µM*	?
CN(C)S(=O)(=O)c1cccc(C(=O)Nc2ccc(N3CCOCC3)cc2)c1	nt	?	-2%	-2%	-4%
CCc1ccc(CN(Cc2cn[nH]c2-c2ccc(OC)cc2)C(=O)Nc2ccc(Br)cc2)cc1	nt	-11%	nt	nt	nt
SMILES	SMN2 splice enh	FLuc counter	NPC1 prom act	ELG1 genotox	Rab9 promoter act
CC1CCCN(c2ccc(C(=O)NCC3CCCO3)cn2)C1 (stereo not given)	13µM*	?	?	16%	?
COc1cc2c(cc1OC)[C@@H]1O[C@](c3ccsc3)(C2)Oc2cc(C)n(-c3ccccc3)c(=O)c21	nt	2%[11.5 µM]	-10%[1.84 µM]	nt	2%[1.84 µM]
Cc1ccccc1OCc1nc(-c2ccccc2)no1	32µM*	4.8µM*	4µM*	?	4µM*
CC(C)C(NC(=O)c1ccccc1NC(=O)c1ccccc1)C(=O)NNC(=O)c1ccncc1 (stereo not given)	nt	?	-1%	6%	0%
Cc1ccc(-n2cc(CNC(C)Cn3cncn3)c(-c3ccc(F)cc3)n2)cc1 (stereo not given)	-7%	17µM*	2%	0%	-4%
CC(=O)Nc1nc(C2COc3ccccc3O2)cs1 (stereo not given)	4µM*	4.8µM*	1.3µM*	0.65µM*	0.56µM*
